Results on 35 molecules are retold here after PubChem BioAssay (NCATS).

“And” between values parts separate entries of the source, which are not always exact repeats. Identical values can stand only once. Inconclusive results are not listed. The source made the active and inactive calls. Unless noted, the call rests on the fitted dose curve; in most records, active means well fitted curve in the direction sought with a large enough effect; inconclusive means small, poorly fitted or top-dose-only effect, or another doubt; inactive means no such curve, though single readings can be large; an effect the other way counts as inactive or inconclusive.

Experiment [1] can be described thus: qHTS assay for small molecule disruptors of the mitochondrial membrane potential - 1 hr assay (AID 651754; calls by dose curve; further: nearly all actives have a fitted effect of over 35% in size; further: potency means the concentration at half of the fitted maximal effect). The essentials:
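Mitochondrial potential in living HepG2 cells after 1 hr compound treatment at 37C was read with Mito-MPS dye added for a further 30 min. Red aggregate and green monomer fluorescence were measured; loss of potential leaves dye as cytoplasmic monomers.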
In general terms: Quantitative high-throughput screening tests each substance at several concentrations.

Experiment [2] is described as follows: qHTS assay for small molecule disruptors of the mitochondrial membrane potential - 5 hr assay (AID 651755; calls by dose curve; further: nearly all actives have a fitted effect of over 40% in size; further: potency means the concentration at half of the fitted maximal effect). The essentials: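 Membrane-potential dye readout: red aggregate (540 ex/590 em) versus green monomer (490 ex/535 em) fluorescence after 30 min dye loading, following 5 hr compound exposure at 37C of overnight-plated HepG2 cells.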
Experiment [3] addresses Tumor necrosis factor (Homo sapiens) (UniProt P01375). Description: qHTS assay to identify small molecules that stimulate Tumor Necrosis Factor-alpha (TNF-alpha) secretion (AID 651757; active means well fitted curve in the direction sought with a large enough effect in the signal ratio; the % refers to the signal ratio; further: 0% is about no effect). The method in brief:
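Secreted TNF-alpha quantified by TR-FRET sandwich of two labeled anti-TNF-alpha antibodies, incubated 3 hr at room temperature. Preceded by 17 hr, 37 C compound treatment of THP-1 cells at 3000 cells/well.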

A short description of experiment [4]: qHTS assay for environmental chemicals that activate the Aryl hydrocarbon Receptor (AhR) signaling pathway (AID 651777). Further: % of control where 0% means no effect; nearly all actives have a fitted effect of over 15% in size. The conditions noted are these: 1A2-DRE human hepatoma cells, luciferase, 24 h; activation: hits give high values. The essentials: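 Luminescence read-out: One-Glo added for 30 min at RT after 24 hr compound treatment (37 C, 5% CO2) of human hepatoma cells expressing a DRE/CYP1A2 promoter–luciferase reporter; increased signal indicates AhR activation.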

In experiment [5] the target is Peroxisome proliferator-activated receptor alpha (Homo sapiens) (UniProt Q07869). Description: qHTS assay for small molecule agonists of the peroxisome proliferator-activated receptor alpha (PPARalpha) signaling pathway (AID 651778). Further: % of control where 0% means no effect. Particulars: PathHunter PPARalpha complementation, chemiluminescence, 6 h; hits give high values. The essentials: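 Chemiluminescence from complemented enzyme reported PPARalpha activation in cells after 6 hr of compound treatment at 37 C. The detection reagent was incubated for 60 min at room temperature, and compounds were scored as agonists.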

The nature of experiment [6]: qHTS for compounds that reverse cellular toxicity of Amyloid beta (A-beta) peptide in yeast: LOPAC Validation Assay (AID 720559).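 Further: plate controls were DMSO for no effect and equimolar ferric chloride plus clioquinol rescue for full effect.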 The essentials: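 OD600 growth readout after 48 hr at 30 C; A-beta-toxic yeast plus pinned compounds in medium. Normalization: DMSO = negative, equimolar FeCl3 + clioquinol = positive.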
The nature of experiment [7]: qHTS for Activators of Parkin Expression: LOPAC Validation Assay (NLuc Reporter) (AID 720572). The method in brief: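 Compound effects on Parkin promoter activity were measured as NanoLuc luminescence after 24 h at 37 C. The neuronal reporter line also carried FLuc, which was read first. LOPAC compounds were tested at 7 concentrations, with normalization to DMSO (0%) and positive control (100%).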

Experiment [8] can be described thus: qHTS assay to identify small molecules that stimulate interleukin-8 (IL-8) secretion (AID 651758; active means well fitted activation curve with a large enough effect in the signal ratio; the % refers to the signal ratio; further: 0% is about no effect). The method in brief: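 Secreted IL-8 measured homogeneously by TR-FRET (two labelled anti-IL-8 antibodies, 1-3 h at room temperature) after a 16 h, 37 C compound treatment of THP-1 cells at 2000 cells/well.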
Experiment [9] addresses Nuclear receptor ROR-gamma (Homo sapiens) (UniProt P51449). Description: qHTS assay for small molecule antagonists of the retinoid-related orphan receptor gamma (ROR-gamma) signaling pathway (AID 651802). Further: nearly all actives have a fitted effect of over 60% in size. Further: potency means the concentration at half of the fitted maximal effect. The essentials: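 Luminescence (One-Glo, 30 min RT) measured 16 h after compound addition and doxycycline induction at 37C. Reporter: RORE-luciferase under TET-inducible ROR-gamma in CHO cells.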

In experiment [10] the target is Arylsulfatase A (Homo sapiens) (UniProt P15289). Description: qHTS screen for enhancers of Arylsulfatase A (ASA1): LOPAC Validation Assay (AID 720538). Further: potency means the concentration at half of the fitted maximal effect. The method in brief: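 Read-out: fluorescence at Ex=525/Em=598 nm after 1N NaOH final stop. Patient fibroblasts carrying ASA-I179S had 48h compound exposure, then 14h room-temperature pNCS hydrolysis (0.5mM final) in lysis buffer. Signal increase = enhanced activity.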
Arylsulfatase A (Homo sapiens), sequence (P15289 whole entry, looked up): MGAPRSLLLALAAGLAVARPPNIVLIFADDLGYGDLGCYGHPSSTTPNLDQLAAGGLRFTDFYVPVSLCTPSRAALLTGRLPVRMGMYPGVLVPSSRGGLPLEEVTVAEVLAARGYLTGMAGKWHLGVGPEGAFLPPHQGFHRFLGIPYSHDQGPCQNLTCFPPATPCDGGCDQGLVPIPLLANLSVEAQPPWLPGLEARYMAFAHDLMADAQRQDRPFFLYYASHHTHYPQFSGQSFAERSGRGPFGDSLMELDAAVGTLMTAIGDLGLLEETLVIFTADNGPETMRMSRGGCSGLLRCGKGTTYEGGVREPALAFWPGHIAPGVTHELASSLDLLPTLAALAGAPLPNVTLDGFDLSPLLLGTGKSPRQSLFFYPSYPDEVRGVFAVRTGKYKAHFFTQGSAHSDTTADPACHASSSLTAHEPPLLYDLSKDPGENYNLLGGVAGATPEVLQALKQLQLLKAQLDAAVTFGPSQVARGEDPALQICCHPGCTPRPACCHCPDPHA

Tumor necrosis factor (Homo sapiens), sequence (P01375 whole entry, looked up): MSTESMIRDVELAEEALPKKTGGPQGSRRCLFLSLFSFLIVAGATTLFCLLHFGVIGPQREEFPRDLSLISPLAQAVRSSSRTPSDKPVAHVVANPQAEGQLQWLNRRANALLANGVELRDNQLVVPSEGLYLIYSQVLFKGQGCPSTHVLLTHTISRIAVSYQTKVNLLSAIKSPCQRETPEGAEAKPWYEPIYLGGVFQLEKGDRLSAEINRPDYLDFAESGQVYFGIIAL
Nuclear receptor ROR-gamma (Homo sapiens), sequence (P51449 whole entry, looked up): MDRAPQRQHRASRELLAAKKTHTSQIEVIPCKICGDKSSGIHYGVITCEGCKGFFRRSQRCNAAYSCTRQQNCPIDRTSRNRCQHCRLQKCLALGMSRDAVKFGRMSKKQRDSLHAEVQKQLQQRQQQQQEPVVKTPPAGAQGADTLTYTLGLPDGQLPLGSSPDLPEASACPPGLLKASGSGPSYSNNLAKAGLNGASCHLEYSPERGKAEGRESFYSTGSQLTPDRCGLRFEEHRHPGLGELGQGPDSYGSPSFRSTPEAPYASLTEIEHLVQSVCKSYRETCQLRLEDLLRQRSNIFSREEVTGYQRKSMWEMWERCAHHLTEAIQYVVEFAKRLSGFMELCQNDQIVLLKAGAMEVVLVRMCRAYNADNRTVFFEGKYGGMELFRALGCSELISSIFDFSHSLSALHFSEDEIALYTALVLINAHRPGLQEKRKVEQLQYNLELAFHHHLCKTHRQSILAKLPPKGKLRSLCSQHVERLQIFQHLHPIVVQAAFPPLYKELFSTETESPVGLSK
Peroxisome proliferator-activated receptor alpha (Homo sapiens), sequence (Q07869 whole entry, looked up): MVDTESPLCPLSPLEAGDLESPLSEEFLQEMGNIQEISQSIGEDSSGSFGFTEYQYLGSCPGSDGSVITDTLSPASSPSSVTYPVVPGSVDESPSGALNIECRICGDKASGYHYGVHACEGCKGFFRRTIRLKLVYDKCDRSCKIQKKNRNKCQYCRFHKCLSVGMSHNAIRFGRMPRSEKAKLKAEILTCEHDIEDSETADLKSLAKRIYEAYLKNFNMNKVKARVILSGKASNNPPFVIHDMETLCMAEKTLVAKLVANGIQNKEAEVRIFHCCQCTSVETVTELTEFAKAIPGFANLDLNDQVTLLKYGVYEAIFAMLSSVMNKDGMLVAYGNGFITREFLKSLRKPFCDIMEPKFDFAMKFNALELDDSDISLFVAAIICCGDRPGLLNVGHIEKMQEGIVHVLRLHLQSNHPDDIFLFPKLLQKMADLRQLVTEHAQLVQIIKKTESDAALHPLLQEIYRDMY

Take `O=C1C=CC(=O)C=C1`: the Potency entry in [1], in experiment [2] and in experiment [7] was “inactive” each time. Moreover, the call in [3] and in experiment [6] was inactive. Moreover, the activation in experiment [4] was 1.56% (inactive). Moreover, in experiment [5], the max response was -5.62% (inactive).
Take `C=CCN=C=S`: the Potency result in [1], in experiment [2], in experiment [8] and in [9] was “inactive” in each case. The outcome in experiment [3] was inactive. Also, the activation in [4] is 0.264% (inactive). Further, the max response in experiment [5] was -1.57% (inactive).
Take `CCCCCCCCOC(=O)c1ccccc1C(=O)OCCCCCCCC`: the Potency entry in experiment [1], in experiment [2] and in experiment [9] was “inactive” each time. Moreover, the outcome in [3] was inactive. For the same molecule, the activation in experiment [4] was -0.0695% (inactive) and 0.763% (inactive). For the same molecule, the max response in [5] is 0.808% (inactive) and 0.946% (inactive).
Consider `C[C@]12CCC(=O)C[C@@H]1CC[C@@H]1[C@@H]2CC[C@]2(C)[C@@H](O)CC[C@@H]12`, for which, in [3], the molecule was called inactive. In addition, in [4], the activation is -0.925% (inactive) and -0.613% (inactive). Besides, the max response in experiment [5] was -1.24% (inactive) and 0.0043% (inactive). For the same molecule, the Potency in [9] was 26.6 µM (active).
As to `O=C1C2CC=CCC2C(=O)N1SC(Cl)(Cl)Cl` (centres undefined), the Potency was 26.6 µM (active) and 33.5 µM (active) in experiment [1]; 23.7 µM (active) and 33.5 µM (active) in experiment [2]. For the same molecule, in [3], the result was inactive. Besides, the activation in experiment [4] was -4.61% (inactive) and -3.77% (inactive) and 2.69% (inactive). Moreover, the max response in experiment [5] was -6.31% (inactive) and -2.76% (inactive) and -2.09% (inactive).
`[O]=[Cr](=[O])([OH])[O][Cr](=[O])(=[O])[OH]`: the Potency result in experiment [1], in experiment [2] and in experiment [8] was “inactive” in each case. Moreover, the outcome in experiment [3] was inactive. Further, the activation in experiment [4] is 0.789% (inactive) and 0.878% (inactive) and -0.644% (inactive). Also, the max response in [5] is -2.4% (inactive) and -2.51% (inactive) and -6.59% (inactive). Besides, in experiment [9], the Potency is 33.5 µM (active) and 16.8 µM (active).
For the molecule `ClC(Cl)(Cl)Cl`, the Potency result in experiment [1], in experiment [2], in experiment [8] and in experiment [9] was “inactive” each time. Further, the outcome in experiment [3] was inactive. Besides, the activation in [4] is -0.636% (inactive) and 0.214% (inactive). The max response in experiment [5] is -1.24% (inactive) and -4.01% (inactive).
For `O=Cc1ccco1`, the Potency result in experiment [1] and in [2] was “inactive” each time. Moreover, the molecule was called inactive in [3]. The activation in [4] is -0.549% (inactive). The max response in [5] is -1.43% (inactive).
On to `C[CH2][Hg][S]c1ccccc1C(=O)O`, for which the activation in experiment [4] was -11.2% (inactive). The max response in experiment [5] was -9.74% (inactive).
As to `CCCCCl`, the Potency entry in experiment [1], in experiment [2] and in experiment [9] was “inactive” each time. Moreover, the call in experiment [3] was inactive. For the same molecule, the activation in experiment [4] is -0.771% (inactive). For the same molecule, the max response in experiment [5] is -3.81% (inactive).
In the case of `O=[N+]([O-])c1ccc(F)c([N+](=O)[O-])c1`, the Potency in experiment [9] was 33.5 µM (active).
With `CC(=O)c1c(O)c(C)c(O)c(Cc2c(O)c3c(c(C(=O)/C=C/c4ccccc4)c2O)OC(C)(C)C=C3)c1O`, the Potency result in experiment [10] and in experiment [7] was “inactive” in each case. The molecule was classed as inactive in experiment [6].
`NC(N)=NOCC[C@H](N)C(=O)O`: the Potency entry in experiment [10] and in experiment [7] was “inactive” in each case. Also, the call in [6] was inactive.
In the case of `CCCN(CCC)C1CCc2cccc(O)c2C1` (centres undefined), the Potency entry in [10] and in [7] was “inactive” each time. In experiment [6], the molecule was called inactive.
`N[C@@H](Cn1ccc(=O)[nH]c1=O)C(=O)O`: the Potency entry in experiment [10] and in experiment [7] was “inactive” throughout. For the same molecule, the outcome in experiment [6] was inactive.
As to `O=c1c2ccccc2[se]n1-c1ccccc1`, the Potency entry in experiment [10] and in [7] was “inactive” in each case. In addition, the outcome in experiment [6] was inactive.
Regarding `C=CCN1CCC23c4c5ccc(O)c4O[C@H]2C(=O)CC[C@@]3(O)C1C5` (some centres undefined), the Potency result in [10] and in experiment [7] was “inactive” throughout. Moreover, the molecule was classed as inactive in experiment [6].
In the case of `Cc1[nH]c2ccc(O)cc2c1CCN`, the Potency entry in experiment [10] and in experiment [7] was “inactive” each time. Besides, the outcome in experiment [6] was inactive.
On to `O=C1CC[C@@]2(O)C3Cc4ccc(O)c5c4C2(CCN3CC2CC2)[C@H]1O5` (some centres undefined), for which the Potency in experiment [10] is 426 nM (active). Also, the molecule was called inactive in experiment [6]. Moreover, the Potency result in [7] was “inactive”.
Regarding `CCN(CCCl)Cc1ccccc1Br`, the Potency result in [10] and in experiment [7] was “inactive” throughout. Further, the call in experiment [6] was inactive.
For the molecule `CN(N=O)c1cc(O)ccc1O`, the Potency result in experiment [10] and in experiment [7] was “inactive” throughout. Further, the outcome in [6] was inactive.
As for `CO[C@H]1CC=C2CCN3CCC4=C(CC(=O)OC4)[C@]23C1`, the Potency result in experiment [10] and in experiment [7] was “inactive” in each case. Moreover, the result in experiment [6] was inactive.
In the case of `CC(C)[C@@]1(NC(=O)[C@@H]2C[C@@H]3c4cccc5[nH]cc(c45)C[C@H]3N(C)C2)O[C@@]2(O)[C@@H]3CCCN3C(=O)[C@H](Cc3ccccc3)N2C1=O`, the Potency result in [10] and in [7] was “inactive” throughout. Besides, in [6], the result was inactive.
In the case of `CCCN(CCC)[C@@H]1CCc2cccc(O)c2C1`, the Potency entry in [10] and in experiment [7] was “inactive” throughout. Further, in experiment [6], the result was inactive.
For the molecule `c1ccc2c(N3CCNCC3)cccc2c1`, the Potency entry in [10] and in experiment [7] was “inactive” throughout. Further, the result in [6] was inactive.
As to `C[Se]C[C@H](N)C(=O)O`, the Potency result in [10] and in experiment [7] was “inactive” in each case. Also, in [6], the outcome was inactive.
For `CC(C)(C)c1o[nH]c(=O)c1CC(N)C(=O)O` (centres undefined), the Potency entry in experiment [10] and in [7] was “inactive” each time. For the same molecule, the outcome in [6] was inactive.
As for `COc1ccc2c(c1)[C@@]13CCCC[C@H]1[C@@H](C2)NCC3`, the Potency result in experiment [10] and in [7] was “inactive” each time. For the same molecule, in experiment [6], the outcome was inactive.
In the case of `NC(C(=O)O)c1cc(=O)[nH]o1` (centres undefined), the Potency entry in [10] and in [7] was “inactive” each time. Moreover, in [6], the call was inactive.
With `CC(C)NP(=O)(NC(C)C)OP(=O)(NC(C)C)NC(C)C`, the Potency result in [10] and in experiment [7] was “inactive” each time. Moreover, the result in [6] was inactive.
Turning to `CCn1cnc2c(Nc3cccc(Cl)c3)nc(N[C@@H]3CCCC[C@@H]3N)nc21`, the Potency result in experiment [10] and in experiment [7] was “inactive” throughout. Further, in [6], the outcome was inactive.
Consider `CC(=O)OCC1=C(C(=O)O)N2C(=O)[C@@H](NC(=O)CCC[C@@H](N)C(=O)O)[C@H]2SC1`, for which the Potency entry in [10] and in experiment [7] was “inactive” throughout. Moreover, the outcome in experiment [6] was inactive.
`COc1ccc(CNC(=O)/C=C/c2ccc3[nH]cc(CCN(C)C)c3c2)cc1`: the Potency entry in experiment [10] and in [7] was “inactive” in each case. Moreover, in experiment [6], the outcome was inactive.
Take `CN1CC[C@@]2(C)c3cc(OC(=O)Nc4ccccc4)ccc3N(C)[C@@H]12`: the Potency result in [10] and in experiment [7] was “inactive” each time. In addition, in experiment [6], the result was inactive.
As to `CCCN(CCC)CCc1c[nH]c2ccc(C(N)=O)cc12`, the Potency result in experiment [10] and in experiment [7] was “inactive” each time. Further, the call in experiment [6] was inactive.
